For 84 molecules, percent response results are on record in PubChem BioAssay AID1530 (NMMLSC, 2009).

Each structure is given as a SMILES string. Out of some 290,000 compounds screened, about 1,000 (0.34%) were called active. The full list was thinned out, with actives kept by preference. Unmarked numbers belong to inactive results. No stated cut-off is given here; in the data, active means percent response above about 24% (passing the limit was not always enough); inactive means the rest.

The subject of this assay is MEKK2 (MAP3K2) mutant PB1 domain binding to MEK5, human. Nature of the assay: MEK5 binding signal on mutant MEKK2 PB1, primary screen, biochemical, multiplex bead flow cytometry, Alexa488-MEK5 (AID 1530). Particulars: at 10 µM, stronger effect = higher value.
`CN(C)CCCNC(=S)N1CCN(c2nc(-c3ccccc3)cs2)CC1`: the percent response is 25% (active).
With `Nc1nonc1-n1nnc(C(=O)N/N=C/c2cc(Br)ccc2O)c1CSC1=NCCS1` the figure was 8%; with `NS(=O)(=O)c1ccc2nc(NC(=O)C3=COCCO3)sc2c1`, -4%; with `COc1cccc2sc(N(CCCN(C)C)C(=O)C(c3ccccc3)c3ccccc3)nc12`, 22%.
With `CNc1nc2c(C)cccn2c(=O)c1C=Nc1ccc(OC)cc1` the figure was 0%; with `CCOc1ccc(S(=O)(=O)NCCCn2ccnc2)cc1NC(C)=O`, 25% (active).
With `Cc1c(CCOC(=O)c2cc([N+](=O)[O-])ccc2Cl)sc[n+]1CCCCS(=O)(=O)[O-]` the figure was -1%; with `CN(C)CCCN(C(=O)c1ccc(S(=O)(=O)N2CCCCCC2)cc1)c1nc2ccc(Br)cc2s1`, 61% (active); with `Cc1cccc(NC(=O)c2cccc(C(F)(F)F)c2)c1`, -2%.
Consider `O=C(NCCc1ccc(Cl)cc1)C1CC(=O)N(C2CCCCC2)C1` (centres undefined), for which the percent response was -5%.
`COCCNC(=O)/C(C#N)=C/c1nc(N(C)C)n(-c2ccc(F)cc2)c1Cl`: the percent response is 63% (active).
Regarding `CCOC(=O)C1Nc2ccc(C(F)(F)F)cc2C2C=CCC12` (centres undefined), the percent response is 0%.
For the molecule `CC(C)CC(=O)N1CCN(Cc2ccccc2Br)CC1`, the percent response is 24% (active).
As to `CNC(C)C#Cc1ccc2sc3cc(OC)c(OC)cc3c(=O)c2c1` (centres undefined), the percent response is 13%.
The figure for `O=C(Nc1nc2ccc([N+](=O)[O-])cc2s1)c1ccc(S(=O)(=O)N2CCCc3ccccc32)cc1` is -5%; for `CCOc1ccc(Br)cc1CSC(=N)N` it is -1%.
The figure for `C#CCOCCOCCOCCNc1nc(N2CCN(C(=O)C([C@@H](C)CC)n3cc(C(N)COC(=O)C(F)(F)F)nn3)CC2)nc(N2CCN(C(=O)[C@H](CCCCN)n3cc(C(N)CC(C)C)nn3)CC2)n1` (some centres undefined) is 53% (active).
With `O=C(/C=C/Nc1ccccc1)c1cnc(-c2ccccc2)s1` the figure was 26% (active).
As to `O=C(NCCCN1CCCCCC1)C1CC(=O)N(C2CCCC2)C1` (centres undefined), the percent response was 31% (active).
The figure for `CCN(CC(=O)NCc1ccco1)S(=O)(=O)c1ccc(F)cc1` is 1%; for `O=C1N[C@@H](Cc2ccccc2)C(=O)N2[C@@H]3N(S(=O)(=O)c4ccc(F)cc4)c4ccccc4[C@]3(Br)C[C@@H]12` it is 2%.
On to `COc1ccc(S(=O)(=O)/N=C2\C=C(NS(=O)(=O)c3ccccc3)C(=O)c3ccccc32)cc1`, for which the percent response is -2%.
With `Cc1cc(NC(=O)c2cnn3cccnc23)n(-c2ccccc2)n1` the figure was 5%.
As to `COc1ccc(CCN2C(=O)C(C)=C(C)C2=O)cc1OC`, the percent response was 1%.
With `CC(C)OCCCNC(=O)C1CC(=O)N(C2CCCCCCC2)C1` (centres undefined) the figure was 10%; with `CC(=O)Nc1ccc(-c2nc3ccccc3o2)cc1`, 28% (active).
Regarding `O=C(Nc1cccnc1)c1cc([N+](=O)[O-])ccc1Cl`, the percent response is 6%.
Consider `CCCNC(=O)c1ccc(Cl)c(Cl)c1`, for which the percent response is -1%.
The figure for `Cc1c(CCOC(=O)CC23CC4CC(CC(C)(C4)C2)C3)sc[n+]1Cc1ccc([N+](=O)[O-])cc1` is 54% (active); for `O=S(=O)(Oc1ccccc1C(=S)N1CCOCC1)c1ccc(Cl)cc1` it is 7%; for `COc1ccc(-c2nnc(NC(=O)CS(=O)(=O)c3ccc(Cl)cc3)o2)c(OC)c1` it is 2%.
In the case of `Nc1nc(Nc2ccccc2)nc(NCCO)c1[N+](=O)[O-]`, the percent response is -1%.
The figure for `Cc1noc(C)c1C(=O)NCCc1ccc(S(N)(=O)=O)cc1` is 2%; for `CN1CCN(c2nc(Nc3ccc(O)cc3)nc3ccccc23)CC1` it is 2%.
For the molecule `Clc1ccc2nc(CSc3ccccc3)cn2c1`, the percent response is 2%.
With `O=C(NNS(=O)(=O)c1ccc([N+](=O)[O-])cc1)C1CCCCC1` the figure was 7%; with `CCOc1ccc(C(=O)Nc2c3c(nn2-c2ccccc2)CS(=O)(=O)C3)cc1`, 6%.
The figure for `O=C1N[C@H](Cc2ccccc2)C(=O)N[C@H]1Cc1cn(S(=O)(=O)c2ccccc2)c2ccccc12` is 2%; for `CCN1CCN(CCNC(=O)c2ccc3c(c2)NC(=O)/C(=C\c2ccc(OC)c(OC)c2)S3)CC1` it is 17%; for `O=C(CCc1nnc2ccc(NCc3ccccc3Cl)nn12)NCC1CCN(C2CCCC2)C1` (centres undefined) it is 26% (active).
With `CC(=O)Nc1cccc(NC(=O)CSc2nccn2Cc2ccc(F)cc2)c1` the figure was -1%; with `CC(=O)c1cccc(OCc2cc(C(=O)NC(C)Cc3cccnc3)no2)c1` (centres undefined), 10%.
For `CCOC(=O)N1CCN(Cc2nnc(-c3ccccc3Cl)o2)CC1`, the percent response is 8%.
For `CCC(C)[C@H]1COCCS(=O)(=O)N1Cc1ccc(C)cc1` (some centres undefined), the percent response was -5%.
As to `CCn1cc(CN2CCC(C(=O)Nc3cccc(-c4cccc(Cl)c4)c3)CC2)c(C)n1`, the percent response is 35% (active).
Regarding `CCOC(=O)CC1C(=O)NCCN1c1nc2c(C)cccn2c(=O)c1/C=C1\SC(=S)N(C(C)CC)C1=O` (centres undefined), the percent response was -23%.
`Cc1[nH]n(C(N)=S)c(=O)c1N=Nc1ccc(Cl)cc1Cl`: the percent response is 2%.
For `Cc1ccc(NC(=O)C/C(N)=N/O)cc1Cl`, the percent response is 1%.
The figure for `CC(=O)c1cnc(-c2ccccc2)s1` is -8%; for `Cc1ccc(S(=O)(=O)c2c[nH]c3ccc(C)cc3c2=O)cc1` it is 3%.
The figure for `CCOc1cc(CN2CCN(C(=O)CC(C)C)CC2)ccc1OC` is 2%; for `OC(CNCC1CCCO1)Cn1c2ccc(Br)cc2c2cc(Br)ccc21` (centres undefined) it is 40% (active); for `CC1Sc2ccc(S(=O)(=O)CCC(=O)NCc3ccccc3Cl)cc2NC1=O` (centres undefined) it is 11%.
The figure for `CCOC(=O)N1CCN(C(=O)C2CCN(S(=O)(=O)c3cc(Cl)ccc3OCC)CC2)CC1` is 5%.
As to `C#CCOCCOCCOCCNc1nc(N2CCN(C(=O)C(Cc3ccc(O)cc3)n3cc(C(N)CC(C)C)nn3)CC2)nc(N2CCN(C(=O)C(Cc3ccc(O)cc3)n3cc(C(N)C(C)CC)nn3)CC2)n1` (centres undefined), the percent response is 32% (active).
As for `CC1=C(C)CC(C(=O)NNC(=O)c2ccccc2O)C(C(=O)O)C1` (centres undefined), the percent response was 16%.
Take `Cn1c(Nc2cccc(Cl)c2)nc2ccccc21`: the percent response was 4%.
With `Cn1c(=NC(=O)c2cnccn2)sc2ccccc21` the figure was 10%; with `c1ccc(Nc2nc(N3CCOCC3)c3ccccc3n2)cc1`, 38% (active); with `CC1CCCCN1C(=O)Cn1c(=O)oc2cc(S(=O)(=O)N3CCCCC3)ccc21` (centres undefined), 2%.
In the case of `CC(C)CC(=O)c1c[nH]c(C(=O)NCc2ccccc2)c1`, the percent response was 10%.
The figure for `Nc1nc(-c2sc3nc4c(cc3c2N)CCCC4)nc(N2CCOCC2)n1` is -8%; for `CC(=O)c1ccc(S(=O)(=O)N2CCC3(CC2)OCCO3)cc1` it is -1%; for `CN(C)CCCN(C(=O)c1ccc(S(=O)(=O)N2CCCc3ccccc32)cc1)c1nc2ccc(F)cc2s1` it is 65% (active).
With `COc1cccc(NC(=O)NCc2ccc(F)cc2)c1`, the percent response was -5%.
Regarding `COc1ccc(CCNC(=O)CSc2nnc3ccc(-c4ccncc4)nn23)cc1`, the percent response was 146% (active).
The figure for `O=C(NC1=NCCS1)[C@H](Cc1ccccc1)N1C(=O)c2ccccc2C1=O` is 0%.
As for `O=C(Cn1ncc2c3ccccc3n(Cc3ccccc3)c2c1=O)NCCCN1CCOCC1`, the percent response is 4%.
With `COCCN1CCN(C(=O)c2cc(COc3ccc(F)cc3Cl)on2)CC1` the figure was 7%; with `OCC1(CCOc2ccccc2)CCN(Cc2cn[nH]c2-c2ccccc2)CC1`, -4%; with `O=C(CCc1nnc2ccc(NCCCN3CCCC3=O)nn12)NCc1ccccc1Cl`, 6%.
With `CCN1CCN(c2ccc(S(=O)(=O)N3CCCCC3)cc2NC(=O)Cc2c(Cl)cccc2Cl)CC1` the figure was 24% (active).
`O=C(CCCN1C(=O)/C(=C\c2ccco2)SC1=S)Nc1cccc2ccccc12`: the percent response is -3%.
For the molecule `CC(NS(=O)(=O)c1ccc(Br)cc1)C(=O)NCC1CCCO1` (centres undefined), the percent response is 4%.
With `Cc1cccc(Nc2nc(NCCO)nc(N3CCCC3)n2)c1` the figure was 4%.
The figure for `CCCN(CCC)c1nc2c(C)cccn2c(=O)c1/C=C1/SC(=S)N(Cc2ccco2)C1=O` is 147% (active).
With `COc1ccc(OC)c(NC(=O)C2CCCN2S(=O)(=O)c2cccc3nsnc23)c1` (centres undefined) the figure was 2%.
Take `Cc1c(CCO)sc[n+]1CC(=O)OC12CC3CC(CC(C3)C1)C2`: the percent response was 0%.
The figure for `CN(C)c1nc(Nc2ccc(Cl)c(Cl)c2)nc(N(C)C)n1` is 0%; for `COc1ccc(CC(=O)Nc2cc(S(=O)(=O)N3CCCCC3)ccc2N2CCN(C)CC2)cc1` it is -1%.
As for `O=C(Nc1cccnc1)c1ccc(Cl)cc1[N+](=O)[O-]`, the percent response is 2%.
Take `CN(C)CC(O)COc1ccc(C(C)(C)c2ccc(OCC(O)CN(C)C)cc2)cc1` (centres undefined): the percent response is 33% (active).
With `CCOc1ccc(NC(=O)CCCCCN2C(=O)[C@@H]3Cc4ccccc4CN3C2=O)cc1` the figure was 0%.
As to `O=C(CP(=O)(c1ccccc1)c1ccccc1)N1CCOCC1`, the percent response was -5%.
